Data on seven molecules can be found in PubChem BioAssay (NCI).

Molecules are shown by their SMILES. This is part of a sample that, as a whole, favours compounds with a hit. Of some 83,000 tested, about 20% had one in any assay.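 96-well plates, one dose, 48 hours. Percent growth reported; active if below 10.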 A number with no mark means an inactive call. The source made the active and inactive calls.

Common to all, as to assay: NCI-60 one-dose screen, 48 h (100 = growth as untreated, 0 = no growth, -100 = all killed)
Settings in all cases: 10 µM unless noted

For assay [1], the system named is SK-MEL-2 melanoma.
The test system of assay [2] is EKVX NSCLC.
The test system of assay [3] is SN12C renal.
For assay [4], the system named is UO-31 renal.
Assay [5] relates to TK-10 renal.
For assay [6], the system named is ACHN renal.
Assay [7] concerns CAKI-1 renal.
In assay [8] the test system is A498 renal.
For assay [9], the system named is CCRF-CEM leukemia.
The subject of assay [10] is MOLT-4 leukemia.
Assay [11] deals with SR leukemia.
Assay [12] has as its system RPMI-8226 leukemia.
Assay [13] relates to OVCAR-8 ovarian.
Assay [14] relates to OVCAR-5 ovarian.
Assay [15] relates to OVCAR-4 ovarian.
Assay [16] concerns SK-OV-3 ovarian.
Assay [17] has as its system IGROV1 ovarian.
For assay [18], the system named is OVCAR-3 ovarian.
Assay [19] has as its system HS 578T breast.
Assay [20] deals with NCI/ADR-RES ovarian.

For the molecule `Cn1cc(-c2csc(-c3c[nH]c4ccc(F)cc34)n2)c2ccnc(Cl)c21`, the growth in assay [1] was 104%; in assay [2], 65.6%; in assay [3] it was 73.6%; in assay [4] it was 53%; in assay [5], 69.8%; in assay [6], 51%. The growth was 69.8% in [7]; 42.5% in assay [8]; 50.5% in assay [9]; 64.9% in assay [10]; 44.4% in assay [11]; 52.9% in assay [12]. The growth is 80.5% in assay [13]; 127% in assay [14]; 47.2% in assay [15]; 74.3% in assay [16]; 70.5% in assay [17]; 73.4% in assay [18]. Moreover, the growth was 74.3% in [19] and 71.4% in assay [20].

As to `COc1ccccc1N(C(C)=O)C1=C(Cl)C(=O)c2ccccc2C1=O`, the growth in assay [1] was -38.2% (active); in [2] it was 10.1%; in assay [3] it was 16%; in [4], 11.4%; in [5], -6.2% (active); in [6], -29.5% (active). For the same molecule, the growth in [7] was 10.6%; in assay [8], 36.2%; in assay [9] it was -16.9% (active); in [10] it was 10.9%; in [11] it was -13.9% (active); in assay [12] it was -19.2% (active). The growth in assay [13] was 19.1%; in assay [14], 23.1%; in assay [15], 22.4%; in [16], 17.6%; in assay [17], 13.8%; in assay [18], -23.3% (active). In addition, the growth in assay [19] was 42.7%; in assay [20] it was 0.618% (active).

Take `Cc1ccc(C(=O)c2ccc(CC(=O)NN3C(=O)c4ccccc4C3=O)n2C)cc1`: the growth in assay [1] is 102%; in assay [2], 100%; in assay [3], 92.8%; in assay [4], 75.7%; in assay [5], 111%; in [6], 96.3%. The growth in [7] was 87.4%; in [8], 104%; in assay [9], 110%; in assay [10], 100%; in [11] it was 110%; in [12], 100%. In addition, the growth is 98.9% in [13]; 93.7% in assay [14]; 101% in assay [15]; 109% in assay [16]; 98.6% in [17]; 107% in [18]. The results for the growth in assay [19] and in assay [20] were 104% and 99.1%, respectively.

Take `CCNC(=O)Oc1ccc(/C(=C(/CC)Cc2ccccc2)c2ccc(OCCN3CCCC3)cc2)cc1`: the growth in assay [1] was 108%; in [2], 88.3%; in assay [3] it was 92.7%; in assay [4], 83.5%; in [5] it was 91.2%; in assay [6] it was 95.1%. The growth was 96.8% in assay [7]; 89.3% in assay [8]; 87.2% in assay [9]; 75.9% in [10]; 75.5% in assay [11]; 77.7% in assay [12]. Further, the growth was 94.1% in assay [13]; 94.6% in [14]; 93.3% in assay [15]; 88.5% in [16]; 91.5% in [17]; 96.9% in assay [18]. Further, the growth in assay [19] was 93.5%; in assay [20], 97.9%.

As to `O=C(Cn1nnc2ccccc21)N/N=C/c1c[nH]c2ccccc12`, the growth was 38.4% in [1]; 62.4% in assay [2]; 45.9% in [3]; 52.4% in assay [4]; 64.7% in [5]; 64.1% in assay [6]. Further, the growth in assay [7] was 45.7%; in [8], 60.4%; in [9], 47.7%; in assay [10], 29.9%; in assay [11], 18.3%; in [12] it was 45%. Further, the growth in assay [13] was 44.8%; in assay [14] it was 71.9%; in assay [15], 82%; in [16], 65.7%; in assay [17], 54.1%; in [18], 22.4%. The results for the growth in assay [19] and in assay [20] were 57.5% and 47.6%, respectively.

With `O=C(Nc1ncc(Cc2ccccc2)s1)c1ccc2c(c1)OCCCO2`, the growth in assay [1] was 30.6%; in [2], 36.7%; in [3], 40.4%; in assay [4], 48.1%; in assay [5] it was 55.9%; in assay [6], 34%. The growth in assay [7] is 25.3%; in assay [8] it was -2.27% (active); in assay [9] it was 16.2%; in assay [10], 21.4%; in assay [11], 7.17% (active); in [12], 14.3%. The growth is 44.9% in assay [13]; 47.6% in assay [14]; 52.3% in assay [15]; 55.2% in assay [16]; 41.1% in [17]; -10.5% (active) in [18]. Besides, the growth was 49.7% in [19] and 9.35% (active) in assay [20].

On to `O=S(=O)(Oc1ccc(Br)cc1)c1ccc(Cl)cc1`, for which the growth in assay [1] is 116%; in assay [2], 95.7%; in [3], 105%; in [4], 82.3%; in assay [5] it was 84.1%; in assay [6], 117%. Moreover, the growth in assay [7] was 105%; in [8], 86.6%; in assay [9], 97%; in assay [10] it was 85.1%; in [11], 98.3%; in assay [12], 99.7%. In addition, the growth in assay [13] is 106%; in assay [14], 92.5%; in assay [15], 98.9%; in [16] it was 108%; in [17], 98.8%; in assay [18], 98.3%. The growth was 104% in assay [19] and 96.2% in assay [20].
